Source: PubChem
A selection: hits, their analogues and other compounds. The true share with any hit is near 1.7%.
MRP1 act = activators of MRP-1; AID 799; 0.61% of 140,000 active; viability increase, % at 10 µM; H69AR cells + doxorubicin, viability rescue, CellTiter-Glo;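 active = viability gain under doxorubicin at or above a set limit, the compound median plus 3 SD, cut at about 4.7% in these data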;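 also: MRP-1 overexpressing cells given doxorubicin 25 µM after compound pretreatment; 18-22 h compound pretreatment then 72 h with doxorubicin before readout; 0% = doxorubicin-only wells and 100% = vehicle-treated cells without doxorubicin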
S1P2 antag = S1P2 (human) receptor antagonism; 0.21% of 97,000 active; inhibition, % at 5 µM; cell-based S1P2 antagonist assay, inhibition at 5 uM; in the data active = inhibition above about 45%;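 also: CRE beta-lactamase reporter cells expressing human S1P2 stimulated with S1P; 0% = agonist at EC80 alone and 100% = agonist plus reference antagonist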
Target sequence (O95136 whole entry, looked up): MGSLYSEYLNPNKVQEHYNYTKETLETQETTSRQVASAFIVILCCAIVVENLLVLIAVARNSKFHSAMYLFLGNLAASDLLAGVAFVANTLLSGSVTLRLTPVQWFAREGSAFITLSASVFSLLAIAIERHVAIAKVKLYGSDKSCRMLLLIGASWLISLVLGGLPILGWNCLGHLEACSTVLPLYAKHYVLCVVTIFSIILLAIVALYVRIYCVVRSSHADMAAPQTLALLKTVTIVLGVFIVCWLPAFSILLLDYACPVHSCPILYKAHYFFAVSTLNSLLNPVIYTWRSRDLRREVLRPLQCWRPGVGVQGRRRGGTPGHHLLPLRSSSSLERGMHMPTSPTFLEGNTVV
GALR2 antag = blocks the human galanin receptor 2 | O43603 | 0.39% of 140,000 active | GALR2-expressing cells, antagonist mode | inhibition, % at 4 µM; in the data active = inhibition above about 27%;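 also: cells stimulated with galanin 1-16 at roughly its EC80; 0% = agonist challenge control and 100% = basal control without agonist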
S1P2 ag = activates the human S1P2 receptor; activation, % at 4.5 µM; 0.46% of 97,000 active; AID 729; S1P2-expressing cell line, agonist reporter read-out; in the data active = activation above about 16%;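 also: 0% = vehicle low control and 100% = maximal reference agonist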
MRP resist rev = reverses drug resistance mediated by MRP. AID 602. 0.04% of 85,000 active. H69AR cells + 2 uM doxorubicin, CellTiter-Glo, 72 h. differential viability (reversal), % at 10 µM;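 active = viability drop by adding the cancer drug above about 55%, with treated viability meeting a 40% cutoff, limit read from the data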;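 also: viability without doxorubicin minus viability with 2 µM doxorubicin for each compound; larger differential means the compound sensitizes cells more to doxorubicin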
GALR2 agonist = activates the human galanin receptor 2; GALR2-expressing cells, agonist activation read-out; activation, % (no concentration beside the values); 0.48% of 140,000 active; in the data active = activation above about 5%, passing the limit was not always enough;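 also: 0% = vehicle buffer wells and 100% = reference agonist at full effect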
Starred values were filed as active, the others as inactive; . = not tested or not shown.

SMILES | MRP1 act | S1P2 antag | GALR2 antag | S1P2 ag | MRP resist rev | GALR2 agonist
CN(C)c1ccc(/C=C/C(O)=C2/C(=O)N(C)C3(C)CC2c2ccccc2O3)cc1 (configuration not stated) | -1 | 69* | 8 | -2 | -15 | 4
COc1ccc(Br)cc1/C(C)=N/NC1=NCCN1 | -2 | 16 | 13 | -1 | -25 | -3
COc1cc(-c2nc3n(n2)C(c2cccc(OC)c2OC)C2=C(CCCC2=O)N3)cc(OC)c1OC (configuration not stated) | -3 | -38 | -3 | 27* | 9 | 0
O=C(NC(Nc1ncc(S(=O)(=O)c2ccc([N+](=O)[O-])cc2)s1)(C(F)(F)F)C(F)(F)F)c1ccc(Cl)cc1 | -3 | 47* | 16 | -6 | . | -3
CCOC(=O)c1sc(-c2ccccc2)cc1NC(=O)Nc1ccccc1 | 6.0* | . | 7 | . | . | 1
NNC(=O)CNC(c1ccccc1)c1cc(Br)ccc1NC(=O)c1cccc(Cl)c1 (configuration not stated) | 11* | . | -7 | . | . | -1
CCC(C)(C(=O)Nc1ccccc1C)N(C(=O)CNC(C)=O)c1ccccc1C (configuration not stated) | -1 | . | -8 | . | . | 0
O=C1NC(=Nc2ccccc2)SC1Cc1cccc(Cl)c1Cl (configuration not stated) | 5.7* | . | 11 | . | . | -1
CCOc1ccccc1N1CCN(c2nc3ccccc3nc2C(C#N)C(=O)OC(C)C)CC1 (configuration not stated) | . | . | . | . | 2 | .
CCNc1nc(N)nc(Oc2ccc(OCCOc3ccc(Cl)cc3Cl)nn2)n1 | 2 | -6 | 8 | -7 | 7 | 2
COc1cc(C2C(C#N)=C(N)Oc3c2ccc2ccccc32)ccc1OCC(=O)Nc1ccccc1C (configuration not stated) | -5 | 20 | 1 | -4 | . | -1
CCNC(=S)N/N=C1\CCCCc2ccccc21 | -4 | . | 5 | . | . | 1
Cn1c(=N)c(S(=O)(=O)c2ccc(F)cc2)cc2c(=O)n3ccccc3nc21 | -1 | -18 | -11 | 2 | -22 | 1
CN(C)N1C(=O)CC(NNC(=O)c2ccncc2)C1=O (configuration not stated) | -2 | . | -2 | . | . | -1
Cc1cc(C(=O)CN2C(=O)NC3(CCCc4ccccc43)C2=O)c(C)n1Cc1ccccc1 (configuration not stated) | 0 | -22 | 0 | 9 | -1 | -1
Clc1ccccc1-c1nc2nc3ccccc3nc2n1-c1ccc2c(c1)OCO2 | -3 | . | -10 | . | . | 1
CCCOc1ccc(CSC2=NCCN2)cc1[N+](=O)[O-] | -1 | 9 | 2 | -2 | . | -5
CCOc1ccc(Cl)cc1CSc1ncn[nH]1 | 4 | . | -2 | . | . | -1
Cn1nnc(NC(=S)NC(=O)c2cccs2)n1 | -1 | . | -3 | . | . | 0
O=C(/C=C/c1ccccc1)n1cnnc1SC/C=C/c1ccccc1 | 4.7* | . | 3 | . | . | 0
CCOC(=O)C(C(=O)Nc1nc2ccccc2s1)C1CCCCC1 (configuration not stated) | 7.1* | -9 | 9 | -5 | -13 | -3
C=CCn1c(SCC(=O)Nc2ccccc2)nc2scc(-c3cccs3)c2c1=O | -4 | -2 | -5 | -1 | . | -2
O=C(Nc1ccccc1)c1ccccc1NC(=O)C1CCCCC1 | -2 | 2 | 2 | -7 | . | -3
COc1ccc2c(CSc3nc4nc(C)cc(C)n4n3)cc(=O)oc2c1 | 0 | -25 | -24 | 17* | -11 | 1
Cn1c(-c2cc3ccc(OC(=O)C(C)(C)C)cc3oc2=O)nc2ccccc21 | -4 | 2 | 21 | 34* | 9 | 46*
SMILES | MRP1 act | S1P2 antag | GALR2 antag | S1P2 ag | MRP resist rev | GALR2 agonist
CCOC(=O)C1CCCN(Cc2ccc(OC)cc2OC)C1 (configuration not stated) | 30* | 1 | -5 | -5 | 0 | 0
O=C(NN1C(=O)C2C3CCC(O3)C2C1=O)c1ccco1 (configuration not stated) | 0 | . | -2 | . | . | 0
CCc1nnc(NC(=O)CCC(=O)N2CCN(Cc3ccc(Cl)cc3)CC2)s1 | 6.3* | 25 | -10 | -3 | -10 | -1
CCC1=NN(C(=O)c2ccc(C)cc2)C(O)(c2ccc(Br)cc2)C1 (configuration not stated) | 4.9* | . | 2 | . | . | -2
Cc1cccn2c(=O)c3cc(C(=O)NC4CCCC4)c(=N)n(C4CCCC4)c3nc12 | -6 | . | 0 | . | . | 5.0*
COc1ccc(OC)c(N=c2oc3cc(O)ccc3cc2C(N)=O)c1 | -6 | -2 | -7 | 5 | -7 | 5.3*
Cc1nn(C)c(C)c1NC(=O)CSc1nc(C2CC2)nc2c1cnn2-c1ccccc1 | -7 | 6 | -6 | 1 | 78* | -1
CCOC(=O)C1=C(C)N=c2s/c(=C\c3ccc(OC(C)=O)cc3)c(=O)n2C1/C=C/c1ccccc1 (configuration not stated) | 6.7* | . | -1 | . | . | -2
